# Test results from PubChem BioAssay.
# Active and inactive are the calls of the source.
# Key:
# [1] = tested on: Plasmodium falciparum Sir2 (PF13_0152, Sir2A); test: Plasmodium falciparum Sir2A binding compounds – biochemical, small-molecule microarray, 635 nm fluorescence, primary screen (AID 1098); details: fluorescence 635 nm, higher = more signal;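 note: score merges spot fluorescence intensity with its signal-to-noise ratio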
# [2] = probe aDKK1 binding to arrayed compounds – biochemical, biotinylated probe, 635/667 nm fluorescence, primary screen (AID 1099); details: small-molecule microarray, higher = more signal;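 note: score merges 667nm spot fluorescence with signal to noise across triplicate slides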
# [3] = probe aCHRDL2 binding to arrayed compounds – biochemical, biotinylated probe, 635/667 nm fluorescence, primary screen (AID 1100); details: small-molecule microarray, higher = more signal
# [4] = change in splice reporter luminescence, either direction, cell-based, HEK293, spliceosome inhibition project, primary screen (AID 1101); details: HEK293 splicing luciferase reporter, 24 h, higher = more signal, called active from +8 up or from −8 down;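 note: HEK293 cells carrying a splicing-competent luciferase reporter gene; test concentration not given here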
# [5] = target: Fibroblast growth factor 10 (Homo sapiens) (UniProt O15520); test: compounds binding fibroblast growth factor 10 – biochemical, small-molecule microarray, 635 nm fluorescence, primary screen (AID 1102); details: FGF10 binding, fluorescence 635 nm, higher = more signal
# Chain of Fibroblast growth factor 10 (Homo sapiens) (O15520 whole entry, looked up): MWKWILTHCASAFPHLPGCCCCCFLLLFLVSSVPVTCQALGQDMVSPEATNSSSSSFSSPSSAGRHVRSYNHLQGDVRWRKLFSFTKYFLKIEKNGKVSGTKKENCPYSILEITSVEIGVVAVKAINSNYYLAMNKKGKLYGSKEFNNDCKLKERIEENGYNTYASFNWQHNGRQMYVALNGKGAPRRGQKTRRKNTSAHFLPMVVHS
# [6] = tested on: glycogen synthase kinase-3 (GSK3A per assay name; protocol says GSK3B); test: compounds binding glycogen synthase kinase-3 – biochemical, small-molecule microarray, 635 nm fluorescence, GSK3A, primary screen (AID 1103); details: fluorescence 635 nm, higher = more signal; note: the record names both GSK3A and GSK3B
# [7] = target: Epidermal growth factor receptor (Homo sapiens) (UniProt P00533); test: compounds binding epidermal growth factor receptor – biochemical, small-molecule microarray, 635 nm fluorescence, primary screen (AID 1104); details: EGFR binding, higher = more signal;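 note: score merges 667 nm emission intensity with spot signal to noise over triplicate slides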
# Chain of Epidermal growth factor receptor (Homo sapiens) (P00533 whole entry, looked up): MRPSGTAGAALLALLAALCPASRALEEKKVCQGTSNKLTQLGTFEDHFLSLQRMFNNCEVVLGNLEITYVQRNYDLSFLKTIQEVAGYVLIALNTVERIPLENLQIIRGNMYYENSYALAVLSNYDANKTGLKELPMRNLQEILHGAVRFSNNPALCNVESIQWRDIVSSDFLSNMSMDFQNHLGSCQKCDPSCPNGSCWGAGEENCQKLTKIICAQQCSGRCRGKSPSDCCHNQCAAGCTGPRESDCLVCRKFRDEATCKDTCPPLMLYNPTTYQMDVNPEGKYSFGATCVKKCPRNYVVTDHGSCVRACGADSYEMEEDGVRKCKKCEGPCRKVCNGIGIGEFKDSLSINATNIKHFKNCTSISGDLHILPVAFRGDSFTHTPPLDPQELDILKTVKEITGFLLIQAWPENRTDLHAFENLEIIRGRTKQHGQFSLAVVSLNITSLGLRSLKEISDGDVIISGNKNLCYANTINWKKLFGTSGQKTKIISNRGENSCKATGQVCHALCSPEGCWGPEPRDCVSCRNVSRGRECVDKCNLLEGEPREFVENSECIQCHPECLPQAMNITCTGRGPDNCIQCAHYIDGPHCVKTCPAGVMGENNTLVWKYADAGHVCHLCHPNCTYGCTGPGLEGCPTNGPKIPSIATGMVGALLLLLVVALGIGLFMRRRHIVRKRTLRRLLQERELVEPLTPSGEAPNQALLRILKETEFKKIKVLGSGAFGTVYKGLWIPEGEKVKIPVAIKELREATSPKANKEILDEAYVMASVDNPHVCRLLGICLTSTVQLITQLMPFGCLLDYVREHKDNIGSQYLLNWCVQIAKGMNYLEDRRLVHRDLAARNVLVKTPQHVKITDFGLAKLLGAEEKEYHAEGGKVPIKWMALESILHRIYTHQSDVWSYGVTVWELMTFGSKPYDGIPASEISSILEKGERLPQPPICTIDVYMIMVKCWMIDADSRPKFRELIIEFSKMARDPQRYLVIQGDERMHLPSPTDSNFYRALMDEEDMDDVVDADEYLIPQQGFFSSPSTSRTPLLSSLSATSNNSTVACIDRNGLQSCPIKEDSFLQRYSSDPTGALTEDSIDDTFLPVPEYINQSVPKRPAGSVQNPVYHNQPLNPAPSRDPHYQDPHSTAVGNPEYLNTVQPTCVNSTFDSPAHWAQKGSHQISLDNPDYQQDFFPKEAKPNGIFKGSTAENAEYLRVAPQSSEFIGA
# [8] = target: Follistatin-related protein 3 (Homo sapiens) (UniProt O95633); test: compounds binding follistatin-related protein 3 – biochemical, small-molecule microarray, 635 nm fluorescence, primary screen (AID 1105); details: FSTL3 binding, higher = more signal;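 note: score merges emission near 667 nm and signal to noise per printed spot across three slides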
# Chain of Follistatin-related protein 3 (Homo sapiens) (O95633 whole entry, looked up): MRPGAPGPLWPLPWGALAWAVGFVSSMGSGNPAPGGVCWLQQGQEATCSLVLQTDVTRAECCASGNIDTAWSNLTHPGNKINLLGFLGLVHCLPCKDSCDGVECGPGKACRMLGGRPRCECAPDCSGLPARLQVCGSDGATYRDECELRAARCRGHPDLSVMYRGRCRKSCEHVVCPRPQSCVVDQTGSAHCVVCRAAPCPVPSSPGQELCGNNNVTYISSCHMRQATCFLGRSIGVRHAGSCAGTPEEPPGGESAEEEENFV
# [9] = target: Dickkopf-related protein 1 (Homo sapiens) (UniProt O94907); test: small molecules binding DKK1 protein – biochemical, small-molecule microarray, 635 nm fluorescence scan, primary screen (AID 1106); details: higher = more signal;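 note: score merges emission near 667 nm with signal to noise over three replicate slides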
# Chain of Dickkopf-related protein 1 (Homo sapiens) (O94907 whole entry, looked up): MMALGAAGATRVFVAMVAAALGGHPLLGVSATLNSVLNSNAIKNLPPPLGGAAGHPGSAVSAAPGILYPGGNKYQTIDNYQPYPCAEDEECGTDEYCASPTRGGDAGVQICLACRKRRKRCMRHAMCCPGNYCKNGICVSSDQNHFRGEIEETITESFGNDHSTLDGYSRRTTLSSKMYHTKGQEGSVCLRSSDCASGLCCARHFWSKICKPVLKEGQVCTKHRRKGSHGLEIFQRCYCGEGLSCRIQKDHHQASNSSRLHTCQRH
# [10] = tested on: Inhibin beta A chain (activin A); test: small molecules binding activin A – biochemical, small-molecule microarray, 635 nm fluorescence scan, primary screen (AID 1107); details: INHBA, higher = more signal;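 note: mouse activin A protein probed at 4.33 µg/mL on printed slides; score merges bound-protein fluorescence near 667 nm with spot signal-to-noise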
# [11] = tested on: Human papillomavirus type 1a protein E7 (residues 44-93); test: small molecules binding HPV E7 44-93 – biochemical, small-molecule microarray, residues 44-93, 635 nm fluorescence, primary screen (AID 1108); details: fluorescence 635 nm, higher = more signal;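 note: E7 fragment applied at 1 µg/mL in TBST for 1 h at 4 C; score combines spot fluorescence with its signal to noise ratio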
# [12] = hepatitis C replication reporter changes, two-sided – Huh7 cells, luciferase reporter, HCV replication inhibitor project, primary screen (AID 1109); details: Huh7 HCV replicon luciferase reporter, 48 h; higher = more signal;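 note: huh7 hepatoma cells harbouring a luciferase neomycin HCV replicon reporter; luciferase luminescence as measure of HCV replicon replication; test concentration not given here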
# [13] = target: Left-right determination factor 2 (Homo sapiens) (UniProt O00292); test: small molecules binding LEFTY2 protein – biochemical, small-molecule microarray, 635 nm fluorescence scan, primary screen (AID 1110); details: higher = more signal
# Chain of Left-right determination factor 2 (Homo sapiens) (O00292 whole entry, looked up): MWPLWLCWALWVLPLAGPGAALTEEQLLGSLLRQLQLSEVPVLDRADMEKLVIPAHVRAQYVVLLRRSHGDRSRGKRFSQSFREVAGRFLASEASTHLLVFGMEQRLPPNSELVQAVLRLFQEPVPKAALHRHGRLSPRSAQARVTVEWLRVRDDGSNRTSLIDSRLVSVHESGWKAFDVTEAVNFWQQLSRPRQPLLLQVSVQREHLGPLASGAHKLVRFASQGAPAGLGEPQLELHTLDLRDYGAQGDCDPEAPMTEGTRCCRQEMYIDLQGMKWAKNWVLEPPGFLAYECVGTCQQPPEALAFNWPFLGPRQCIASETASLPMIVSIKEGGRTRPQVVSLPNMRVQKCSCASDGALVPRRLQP
# [14] = target: Calmodulin-1 (Homo sapiens) (UniProt P0DP23); test: small molecules binding calmodulin-1 with EGTA – biochemical, small-molecule microarray, Cy5-labelled CALM1, profiling panel (AID 1111); details: Cy5-CALM1 binding fluorescence, higher = more signal;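 note: labelled calmodulin applied in Tris saline Tween buffer holding calcium plus EGTA and DTT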
# [15] = target: Calmodulin-1 (Homo sapiens) (UniProt P0DP23); test: small molecules binding Ca-loaded calmodulin-1 – biochemical, small-molecule microarray, Cy5-labelled CALM1, plus calcium, artefact control for SMM control-protein annotation, profiling panel (AID 1112); details: Cy5-CALM1 binding fluorescence, higher = more signal;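 note: score merges spot fluorescence with signal to noise from triplicate slides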
# [16] = probe aWnt5a binding to arrayed compounds – biochemical, biotinylated probe, 635/667 nm fluorescence, primary screen (AID 1113); details: small-molecule microarray, higher = more signal;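 note: score merges 667 nm fluorescence intensity with signal-to-noise per printed feature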
# [17] = probe aShh binding to arrayed compounds – biochemical, biotinylated probe, 635/667 nm fluorescence, primary screen (AID 1114); details: small-molecule microarray, higher = more signal;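 note: probe is biotin-labelled aShh protein from a stem cell growth factor screen; measures binding of labelled protein to compounds printed on the slide; score merges feature fluorescence at 667 nm with signal-to-noise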
# [18] = probe aNog binding to arrayed compounds – biochemical, biotinylated probe, 635/667 nm fluorescence, primary screen (AID 1115); details: small-molecule microarray, higher = more signal;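 note: probe is biotinylated aNog protein used at 0.15 µg/mL for 1 h at 4 C; z-score combines 667 nm fluorescence of each spot with its signal to noise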
# [19] = target: Torsin-1A-interacting protein 1 (Homo sapiens) (UniProt Q5JTV8); test: compound microarray binding of lysate hLAP1 – cell lysate, small-molecule microarray, COS7 lysate, 635/667 nm fluorescence, primary screen (AID 1116); details: 635 nm fluorescence, higher = more signal
# Chain of Torsin-1A-interacting protein 1 (Homo sapiens) (Q5JTV8 whole entry, looked up): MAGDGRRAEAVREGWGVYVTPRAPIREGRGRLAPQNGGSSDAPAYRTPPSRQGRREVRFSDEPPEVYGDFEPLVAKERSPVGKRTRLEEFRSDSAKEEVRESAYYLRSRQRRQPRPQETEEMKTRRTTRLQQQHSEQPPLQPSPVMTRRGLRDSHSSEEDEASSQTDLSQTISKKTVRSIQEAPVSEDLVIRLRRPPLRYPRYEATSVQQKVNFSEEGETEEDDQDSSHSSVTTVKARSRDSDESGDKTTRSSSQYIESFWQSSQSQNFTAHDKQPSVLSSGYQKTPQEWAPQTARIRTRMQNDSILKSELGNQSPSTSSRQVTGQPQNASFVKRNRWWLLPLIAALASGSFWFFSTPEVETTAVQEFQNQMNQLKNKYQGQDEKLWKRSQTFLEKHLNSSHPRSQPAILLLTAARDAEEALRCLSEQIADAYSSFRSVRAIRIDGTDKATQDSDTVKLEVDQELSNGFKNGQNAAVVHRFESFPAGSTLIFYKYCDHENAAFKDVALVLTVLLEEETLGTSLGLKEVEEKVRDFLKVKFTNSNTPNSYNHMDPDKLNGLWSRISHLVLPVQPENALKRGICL
# [20] = target: Alpha-bungarotoxin (Bungarus multicinctus) (UniProt P60615); test: compounds binding labelled alpha-BTX control protein – biochemical, small-molecule microarray, Alexa647 label, 635/667 nm fluorescence, artefact control for SMM control protein annotation, profiling panel (AID 1117); details: alpha-BTX-A647 binding fluorescence, higher = more signal
# Chain of Alpha-bungarotoxin (Bungarus multicinctus) (P60615 whole entry, looked up): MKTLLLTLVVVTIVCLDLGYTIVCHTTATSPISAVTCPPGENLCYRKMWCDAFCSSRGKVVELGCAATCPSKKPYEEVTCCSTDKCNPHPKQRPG
Compound,composite z-score [1],composite z-score [2],composite z-score [3],z-score [4],composite z-score [5],composite z-score [6],composite z-score [7],composite z-score [8],composite z-score [9],composite z-score [10],composite z-score [11],z-score [12],composite z-score [13],composite z-score [14],composite z-score [15],composite z-score [16],composite z-score [17],composite z-score [18],composite z-score [19],composite z-score [20]
COCCOC(=O)N1C(=O)[C@@]2(c3cc(C#CCNC(N)=O)ccc31)[C@H](c1ccccc1OCCO)N1[C@H](c3ccccc3)[C@H](c3ccccc3)OC(=O)[C@H]1[C@@H]2C(=O)NC[C@H](O)c1ccccc1,1.08,0.0288,0.352,0.408 (inactive),1.18,0.618,0.134,1,0.117,0.203,1.44,-1.1,0.391,1.07,0.527,-0.0239,0.0639,0.385,0.867,2.05
CCN1C(C)=C(C(=O)OC)[C@@H](c2ccccc2)N2C(=O)[C@@]3(C(=O)OC)O[C@@]12[C@@H]1C(=O)CCC[C@@H]13,0.604,-0.786,-1.31,-0.814 (inactive),0.903,0.8,0.648,1.06,1.85,1.01,0.0258,-0.216,1.38,-1.2,-1.08,-0.0758,0.0637,-0.43,0.157,-0.954
C[C@H]1C2[C@H](Cc3ccccc3)NC(=O)[C@]23C(=O)N[C@H](Cc2ccccc2)C(=O)N[C@@H](Cc2ccccc2)C(=O)NC/C=C\C/C=C/C3[C@@H]2O[C@]12C (stereo not given in full),0.0468,-0.315,-0.202,-0.148 (inactive),0.345,-0.256,-0.228,0.223,0.409,1.16,-0.767,-0.204,0.419,-0.297,-0.348,-0.199,-0.0553,0.471,0.86,-0.506
COC(=O)C1=CC(c2ccc(CO)cc2)=CC(C2CC2)N(Cc2sc3ccccc3c2Cl)C=C1C(=O)OC (stereo not given),1.55,1.02,0.978,-1.16 (inactive),0.855,1.3,0.242,1.19,0.304,0.715,1.29,-1.27,0.204,2.45,0.975,0.0017,0.246,1.38,2.42,2.75
CN(C)c1ccc(C(O)C2C=CC3C(=O)NC(=O)C3N2Nc2ccc(Cl)cc2Cl)cc1 (stereo not given),0.189,0.88,1.09,0.701 (inactive),0.356,0.121,-0.789,0.554,-0.336,1.43,1.36,-0.0428,-1.14,0.615,-0.327,0.0328,0.0993,1.21,0.0689,0.359
CCCC[C@@H]1C[C@H]1[C@@H](NC(=O)c1cccs1)c1ccc(Cl)cc1,0.509,0.517,0.943,-2.23 (inactive),-1.5,-1.13,-1.34,-2.23,-1.75,0.269,-0.416,-1.27,-1.19,0.27,0.696,0.0095,-0.0578,0.46,-0.939,-1.37
CCOC(=O)C[C@H]1[C@H](OC(=O)c2ccccc2-c2ccccc2)[C@@H](NC(=O)c2ccc(-c3ccccc3)cc2)c2cc(OCCCO)ccc2N1C(=O)Cc1ccc(OC)cc1,-0.0957,-0.394,-0.44,-0.288 (inactive),0.295,-0.189,0.147,0.38,0.428,0.701,0.295,-2.04,0.462,-0.203,-0.499,-0.111,-0.0626,-0.31,-0.0098,0.322
C=CC[C@]1(C(N)=O)N=C(c2ccc(OCCCO)cc2)O[C@H]1c1ccccc1CN=[N+]=[N-],0.255,0.683,1.24,-0.783 (inactive),0.0555,0.518,-1.03,-0.325,-0.632,1.46,1.03,-1.33,-1.11,1.91,1.14,-0.124,-0.203,0.165,1.87,1.03
C[C@H]1NC(=O)[C@@H](C)NC(=O)[C@@]23C(=O)N[C@@H](Cc4ccccc4)C2[C@H](C)[C@@]2(C)O[C@H]2C3/C=C/C/C=C\CNC1=O (stereo not given in full),1.66,-0.581,-0.781,-0.697 (inactive),0.14,0.0002,0.0021,0.171,0.422,1.28,-0.569,-0.175,0.182,-0.809,-1.32,-0.0758,-0.221,-0.0684,-0.485,0.393
COC(=O)[C@H]1[C@@H]2COc3ccccc3[C@H]2N[C@H]1C(=O)OC,0.0829,-0.0995,0.0399,-0.685 (inactive),0.348,0.332,0.261,0.327,0.0008,0.0992,-0.339,-0.591,0.362,0.623,-0.266,-0.0161,-0.0626,-0.223,0.0767,0.854
NC(=O)NCC#Cc1ccc2c(c1)[C@]1(C(=O)N2)[C@H](C(N)=O)[C@H]2C(=O)O[C@H](c3ccccc3)[C@H](c3ccccc3)N2[C@@H]1c1ccccc1OCCO,0.628,0.371,0.482,-0.328 (inactive),1.06,0.343,0.269,1.02,0.576,1.02,1.04,-0.771,0.375,0.425,0.356,-0.124,-0.0793,0.657,0.808,0.45
